High-throughput results from PubChem.
A selection: hits, their analogues and other compounds. The true share with any hit is near 10%.
Pf growth 96h – P. falciparum growth inhibition at 96 hour, primary screen for plastid delayed-death inhibitors. P. falciparum luciferase reporter growth, 96 h. Potency, µM (doses to about 28.7 µM), usual class: inhibitors. actives 6.9% (n = 320,000). AID 504834; active = well fitted inhibition curve with a large enough effect; inconclusive = small, poorly fitted or top-dose-only effect, or another doubt; inactive = no such curve, though single readings can be large or run the other way
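Erythrocytes infected with luciferase-expressing P. falciparum were dispensed at 2% hematocrit and 0.05% parasitemia (final), then incubated with compounds 96 hours at 37 C in 5% CO2. Luminescence after detection reagent addition reported growth.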
SARS PLP yeast – SARS-CoV PLP inhibition in yeast; S. cerevisiae expressing SARS-CoV PLpro, growth rescue; Potency, µM (doses to about 32.9 µM), hits mostly activators; actives 0.19% (n = 330,000); note: nearly all actives have a fitted effect of over 55% in size
Pf growth 48h – P. falciparum growth inhibition at 48 hours (one generation); P. falciparum luciferase growth in erythrocytes, 48 h; actives 5.9% (n = 310,000); Potency, µM (top dose mostly 28.7 µM), hits mostly inhibitors; AID 504832; active = well fitted inhibition curve with a large enough effect; inconclusive = small, poorly fitted or top-dose-only effect, or another doubt; inactive = no such curve, though single readings can be large or run the other way
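Luciferase-expressing parasites in RBCs, 2% Hct / 0.1% parasitemia final; RPMI 1640 + 0.5% Albumax; 37 C, 5% CO2, one generation; luminescence read-out, lower signal = inhibition.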
NS1 inh – inhibitors of influenza NS1 protein function; Potency, µM (titrated, usually from 46.1 µM); actives 0.4% (n = 270,000); note: actives are rising curves; nearly all actives have a fitted effect of over 50% in size
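In this qHTS, NS1 from influenza A is expressed in budding yeast, where it slows growth. Cells are switched from glucose to 2% galactose medium (pH 6.0, -URA), treated with compound, and growth recovery is read at OD600.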
Numbers stand for hits; i = inactive; ? = inconclusive; nt = not tested or not shown; ! = not confirmed by another sample; [ ] = remark or other dose. Unless noted, calls come from the whole dose curve.

SMILES | Pf growth 96h | SARS PLP yeast | Pf growth 48h | NS1 inh
COC(=O)NC(NC(=S)Nc1ccc([N+](=O)[O-])cc1)C(Cl)(Cl)Cl (stereo unspecified) | i | i | 12µM | i
Oc1cc2c(cc1CN1CCN(c3ccccc3)CC1)CCC2 | 2.62µM | i | 1.65µM | i
CC(=O)n1cc([C@@H]2C=C(C(=O)NCc3ccccc3)O[C@H](OCc3ccc(CO)cc3)C2)c2ccccc21 | 5.2µM | i | 12µM | i
O=C(c1ccc2ccccc2c1)C1CCCN(C(=O)CN2C(=O)CSC2=O)C1 (stereo unspecified) | 10µM | i | i | i
CCc1sc(C(=O)NCc2ccco2)cc1Br | 10.4µM | i | i | i
Cc1cc2nn(-c3ccccc3)nc2cc1NC(=O)c1cccs1 | ? | i | i | i
COc1ccc(NC(=O)CN2CCN(C(C)=O)CC2)cc1S(=O)(=O)N1CCOCC1 | nt | i | nt | nt
CC12CCC3C(CC=C4CC(O)CCC43C)C1C/C(=C\c1cccc(F)c1)C2=O (stereo unspecified) | 12µM | i | ? | i
CCOc1ccccc1NC(=O)CN(c1ccc(C)cc1)S(=O)(=O)c1c(C)n[nH]c1C | nt | i | nt | i
COC(=O)CSc1nc2sc3c(c2c(=O)n1-c1ccccc1)CCN(C)C3 | nt | i | ? | i
CCN1CCN(C(=O)CCc2nnc3ccc(N4CCC5(CC4)OCCO5)nn23)CC1 | ? | i | i | i
O=C(O)[C@@H]1CCCN1S(=O)(=O)c1cccc2cccnc12 | i | i | i | nt
O=C(CCN1C(=O)/C(=C/c2ccccc2)SC1=S)NCCc1ccc(O)cc1 | 11.7µM | i | i | i
O=C(CSc1nnc(Cc2ccccc2)o1)N1CCCC1 | i | i | i | i
CN1CCN(c2ccc([N+](=O)[O-])cc2C(=O)N2CCCCC2)CC1 | 12µM | i | i | i
COc1cccc(-n2c(SCC(N)=O)nnc2-c2c[nH]c3ccccc23)c1 | 12µM | i | nt | i
C[C@H]1C[C@H]2[C@@H]3CCC4=CC(=O)C=C[C@]4(C)[C@@]3(Cl)[C@@H](O)C[C@]2(C)[C@@]1(O)C(=O)CO | ? | i | i | i
C=CCCC(=O)N1CCC(n2nccc2NC(=O)c2ccc(OC)cc2)CC1 | 12µM | i | i | i
COc1cccc(-c2nc(-c3ccc4c(c3)-c3ccccc3S4(=O)=O)c(-c3ccccc3)[nH]2)c1OC | ? | i | 9.3µM | ?
COc1cc(F)ccc1S(=O)(=O)N1CCN(c2ccccc2)CC1 | ? | i | i | i
Cc1ccc(CSC(N)=Nc2ccccc2)cc1C | nt | nt | nt | i
CC(C)(C)OC(=O)NNC(=O)Nc1ccccc1C(F)(F)F | i | i | i[5.75 µM] | nt
CCOc1ccc(-n2c(SCC(=O)O)nc3sc4c(c3c2=O)CCCC4)cc1 | ? | i | i | i
Cc1cccc(CN2CCN(Cc3cccc(-n4cccn4)c3)CC2CCO)n1 (stereo unspecified) | 4.1µM | i | i | i
O=C(Cn1cc(C(=O)c2ccco2)c2ccccc21)NC1CCCCC1 | i | i | i | nt
SMILES | Pf growth 96h | SARS PLP yeast | Pf growth 48h | NS1 inh
CC1=CC2=NC(=O)/C(=C\c3ccc(OC(=O)c4ccco4)cc3)C(=N)N2O1 | i | i | i | nt
CCNC(=S)N=Nc1c(O)[nH]c2ccc([N+](=O)[O-])cc12 | 6.6µM | i | ? | nt
CN1CCN(C(c2ccccn2)c2cc(Cl)c3cccnc3c2O)CC1 (stereo unspecified) | ? | i | 4.7µM | i
COC(=O)c1c(C)[nH]c(C)c1C(=O)c1ccccc1Cc1ccccc1 | nt | nt | nt | i
O=C(NC(=S)Nc1ccc(NC(=O)c2cccs2)cc1)c1ccco1 | ? | i | 1.65µM | i
COc1ccc(C2=NNC(c3cccs3)=Nc3ccc(OC)cc32)cc1 | i | i | ? | ?
C[C@H](CO)N1C[C@H](C)[C@H](CN(C)S(C)(=O)=O)Oc2c(cccc2N(C)C)C1=O | nt | i | nt | nt
NC(=O)C1CCCN(C(=S)Nc2cccc3ccccc23)C1 (stereo unspecified) | 13.1µM | i | i | i
Oc1c(C(c2ccccc2)N2CCc3ccccc3C2)sc2ncnn12 (stereo unspecified) | ? | i | ? | i
O=C(NCCc1ccccc1)c1cccc2c1C(=O)N(C1CCCCC1)C2 | ? | i | ? | i
COc1ccc(CN2CCCC(CO)(Cc3ccc(F)cc3F)C2)cc1 (stereo unspecified) | 10µM | i | i | i
Cc1ccc(-c2nnn(CC(=O)N(Cc3ccccc3)C(C(=O)NC(C)(C)C)c3ccncc3)n2)o1 (stereo unspecified) | i | i | ? | i
CCOC(=O)[C@H]1[C@H]2COc3ccc(Cl)cc3[C@@H]2N2C(=O)c3cc(Cl)ccc3NC(=O)[C@@]12C | 10µM | i | ? | nt
COC1C(OC(=O)/C=C/C=C/C=C/C=C/C(=O)O)CCC2(CO2)C1C1(C)OC1CC=C(C)C (stereo unspecified) | ? | nt | 0.0038µM | nt
Cc1cccc(Nc2nc(N)nc(CCl)n2)c1C | 1.5µM | i | ? | i
COc1cc(C=O)ccc1OCC(=O)N1CCCC1 | 9.3µM | i | i | i
O=C(CSc1nccn1-c1ccccc1)NO | 0.93µM | i | 2.1µM | nt
Nc1nc(NCCc2ccccc2)nc(NCc2ccccc2)c1[N+](=O)[O-] | ? | i | 9.28µM | i
CCN(C(=O)CSc1n[nH]c(N)n1)c1cccc2ccccc12 | nt | i | nt | nt
CCN(CC)S(=O)(=O)c1ccc(N2CCCCC2)c(NC(=O)/C(C#N)=C/c2ccc(OC)cc2)c1 | 12µM | i | ? | i
CCCCN1Cc2c(nc3cc(-c4ccco4)[nH]n3c2=O)C1=O | i | i | i | i
Cc1ccc2oc(C(Cl)(Cl)Cl)cc(=O)c2c1 | 1.9µM | i | 3.3µM | i
O=C(/C=C/c1c(F)cccc1Cl)Nc1ccc(S(=O)(=O)Nc2ncccn2)cc1 | 13µM | i | i | i
O=C(NCCN1C(=O)S/C(=C\c2ccc(Cl)c([N+](=O)[O-])c2)C1=O)C1=COCCO1 | ? | i | i | nt
O=C(CCN1CCN(c2ccc(Cl)cc2)CC1)Nc1ccccc1F | 2.9µM | i | i | i
SMILES | Pf growth 96h | SARS PLP yeast | Pf growth 48h | NS1 inh
COc1ccc(C(=O)CCC(=O)NCCc2c[nH]c3ccccc23)cc1OC | ? | i | ? | ?
CN(C)C(=O)Cn1c(SCC(=O)NCc2ccc3c(c2)OCO3)nc2ccccc21 | i | i | i | i
Cc1ccc(N=C(NO)c2nonc2N)c(C)c1 | i | i | i | i
COC(=O)Cc1c(O)ccn(CCc2c[nH]c3ccccc23)c1=O | i | i | i | i
O=C(Nc1nc2c(s1)CCCC2)c1ccc(Br)o1 | i | i | i | i
O=c1c(Cl)c(N2CCN(c3ccccc3)CC2)cnn1C12CC3CC(CC(C3)C1)C2 | ? | i | ? | i
Cc1cc(C)c[n+](C(C)C(=O)c2ccc(-c3ccccc3)cc2)c1 (stereo unspecified) | i | i | 1.3µM | i
COc1ccc(C2=NN(c3ccccc3)C(=O)/C2=C\c2ccc(O)c(OC)c2)cc1 | ? | i | 13µM | nt
COc1ccccc1C(=O)NCCC(=O)NC(C)c1ccc(-n2ccnc2)cc1 (stereo unspecified) | i | i | i | nt
CCN(CC)CCCN=C1N[C@@H](c2ccccc2)C(C(=O)OC)=C(C)N1CC | 1.7µM! | i | ? | i
C#CCOCCOCCOCCNc1nc(N2CCN(C(=O)Cn3cc(CCCCN)nn3)CC2)nc(N2CCN(C(=O)Cn3cc(CCCCN)nn3)CC2)n1 | i | i | i | i
CC(C)(C)NC(=O)C(=O)NNC(=O)c1cccc(Br)c1 | 2.1µM | i | i | nt
COc1ccc(OC)c(S(=O)(=O)N2CCN(C(=O)c3cc(C4CC4)nn3-c3ccccc3)CC2)c1 | 9.3µM | i | ? | nt
COc1ccc(NC2=Nc3ccccc3N3C2=Nc2c(c(C)nn2-c2ccc(C)cc2)C3c2cccnc2)cc1 (stereo unspecified) | 2.1µM | i | nt | i
